Measured values: PubChem BioAssay
Inconclusive results are not listed. The source made the active and inactive calls.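 How the source made its calls, unless noted: active means growth inhibition above 25% in both replicates, a cutoff set 3 SD above the mean; inconclusive means above 25% in only one replicate; inactive means the rest.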

What was measured:
[1] = reduced viability of SK-BR-3 breast cancer cells – cell-based, 24 h, human, pilot screen (AID 572;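 active means viability at or below 10% of carrier control in both of two separate runs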;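 further: compound exposure lasted between 18 and 24 h rather than exactly 24 h; 100% = carrier-treated control wells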); details: SK-BR-3 viability, CellTiter-Glo luminescence, at 10 µM, stronger effect = lower value
[2] = HUVEC growth inhibition – cell-based, human, primary screen (AID 575;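 active means viability at or below 30% in both replicate assays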;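 further: 100% = median of untreated cell wells with 0.1% DMSO on each plate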); details: HUVEC proliferation, CellTiter-Glo luminescence, 72 h; at 10 µM; stronger effect = lower value
[3] = H69AR cell proliferation blockers – human, duplicate replicates, primary screen (AID 580;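 active means viability at or under a set limit in both replicates, limit being median viability minus 3 SD, cut at about 48% in these data, passing the limit was not always enough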;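 further: 100% = mean luminescence of untreated wells and 0% = no signal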); details: H69AR lung tumor cells viability, ATP luminescence, 72 h; at 10 µM; stronger effect = lower value
[4] = MRP1 drug-resistance reversers in H69AR cells – cell-based, doxorubicin co-treatment, pilot screen (AID 601;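 active means viability loss from added drug above about 55%, and viability with drug at most 40%, in both replicates, limit read from the data, passing the limit was not always enough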); details: CellTiter-Glo, 72 h, at 10 µM; for differential viability (reversal): stronger effect = higher value
[5] = yeast transport mutant growth inhibition pilot in 384-well plates, post-Golgi transport modulator project (AID 636; in the data active means inhibition above about 31%); details: absorbance 615 nm, about 18 h, stronger effect = higher value
[6] = growth suppression of yeast trafficking mutant, preliminary HTS, modulators of trafficking downstream of Golgi apparatus project, 1536-format plate, OD 615 nm (AID 637; in the data active means inhibition above about 30%); details: yeast transport mutant growth, absorbance 615 nm, 18 h; stronger effect = higher value
[7] = S. cerevisiae growth inhibition in permissive medium (OD615), pilot counter-assay for S. cerevisiae lifespan shortening project, permissive growth control (AID 705); details: OD615, 24 h, at 10 µM, stronger effect = higher value
[8] = S. cerevisiae growth inhibition in restrictive medium, OD615, pilot screen, restrictive growth control, yeast lifespan reduction project (AID 706;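 active means growth inhibition above a set limit, 3 SD over mean compound inhibition, in both replicates, cut at about 43% in these data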;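 further: modified DeaD lifespan yeast strain shifted to restrictive glucose medium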); details: OD615, 48 h, at 10 µM, stronger effect = higher value
[9] = doxorubicin toxicity protection in MRP-1 cells – H69AR cells, CellTiter-Glo, duplicate, MRP-1 activator project, pilot screen (AID 807;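 active means viability increase at or above a cutoff of the median across tested compounds plus 3 SD, cut at about 8.5% in these data, passing the limit was not always enough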;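 further: compound pretreatment 18-22 h then 72 h combined with doxorubicin; 0% = doxorubicin alone and 100% = vehicle without doxorubicin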); details: H69AR viability with doxorubicin, CellTiter-Glo luminescence; at 10 µM; stronger effect = higher value
[10] = viability of HCT116 without oncogenic beta-catenin – human colon tumor cells, pilot screen (AID 823;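 active means cell viability at or below a set limit in both duplicate runs, the limit being the all-compound median minus 4 SD, cut at about 23% in these data, passing the limit was not always enough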;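 further: 0% = wells killed by 20 µM Hyamine and 100% = untreated DMSO cell wells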); details: HCT116 beta-catenin knockout viability, CellTiter-Glo, 60 h; at 10 µM; stronger effect = lower value
[11] = viability of PTEN-null HCT116 cells – cell-based, HCT116 clonal line, CellTiter-Glo, pilot screen (AID 824;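 active means viability at or below 27.92% in each of two runs, the all-compound median minus 4 SD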;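 further: 0% = 20 µM Hyamine control and 100% = vehicle cell control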); details: HCT116 PTEN-deleted viability, 60 h, at 10 µM, stronger effect = lower value
[12] = RAM pathway blockade in budding yeast – dse1pr::URA3 reporter, 5-FOA selection, pilot screen (AID 869;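 active means inhibition over a set limit, the all-compound mean plus 3 SD, in both replicate runs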;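 further: 0% = DMSO wells with no growth and 100% = 10 µM 1-NA-PP1 with full growth; RAM network block rescues cells from 5-FOA so hits raise OD615 growth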); details: S. cerevisiae dse1pr::URA3 5-FOA growth, OD615, 2 d; at 10 µM; stronger effect = higher value; strain carries analog-sensitive mutant Cbk1 kinase
[13] = RAM signaling pathway blockade in yeast – S. cerevisiae, Pdr1DBD-CYC8 efflux-inhibited sensitized strain, primary screen (AID 1298;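 active means RAM network inhibition above 8.4% in each of two replicates, 3 SD over the compound average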;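 further: 0% = DMSO untreated cells without growth and 100% = 10 µM 1-NA-PP1 full growth; higher means more yeast growth rescued from 5-FOA killing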); details: S. cerevisiae cbk1-as DSE1-URA3 strain, 5-FOA growth OD615, 2 d; at 50 µM; stronger effect = higher value
[14] = H69AR cells + 2 uM doxorubicin, measured here: viability with 2 uM doxorubicin, stronger effect = lower value
[15] = H69AR cells, compound alone cytotoxicity

O=C(c1ccco1)c1nnn(Cc2ccccc2)c1-c1ccccc1
85.1%: viability [4, 15]
inactive: viability [1] 107% | viability [2] 102% | viability [3] 85.1% | differential viability (reversal) ([4]; H69AR cells + 2 uM doxorubicin) 3.42% | inhibition [5] -2.93% | inhibition [6] -4.73% | growth inhibition [7] -6.81% | growth inhibition [8] -8.41% | viability increase [9] -2.38% | viability [10] 93.5% | viability [11] 99.1% | inhibition [12] 2.21% | RAM network inhibition [13] -0.25%
81.7%: viability [4, 14]

CCOC(=O)C1=C(CS(=O)(=O)c2ccc(F)c(C)c2)NC(=O)NC1c1ccc(O)c(O)c1 (stereo not given)
inactive: viability [1] 112% | viability [2] 85.2% | viability [3] 92.6% | differential viability (reversal) ([4]; H69AR cells + 2 uM doxorubicin) 9.16% | inhibition [5] -4.13% | inhibition [6] -7.54% | growth inhibition [7] 0.775% | growth inhibition [8] -9.4% | viability increase [9] -1.64% | viability [10] 99.1% | viability [11] 94.8% | inhibition [12] -0.51% | RAM network inhibition [13] 1.66%
83.4%: viability [4, 14]
92.6%: viability [4, 15]

Cc1ccc(N2C(=O)c3oc4ccccc4c(=O)c3C2c2cccc(O)c2)nc1 (stereo not given)
103%: viability [4, 14]
inactive: viability [1] 102% | viability [2] 59.1% | viability [3] 91.8% | differential viability (reversal) ([4]; H69AR cells + 2 uM doxorubicin) -11.7% | inhibition [5] 0.9% | inhibition [6] 2.17% | growth inhibition [7] -6.7% | growth inhibition [8] -3.53% | viability increase [9] 1.12% | viability [10] 73.1% | viability [11] 71.7% | inhibition [12] 3.22% | RAM network inhibition [13] 7.27%
91.8%: viability [4, 15]

CC(Sc1n[nH]c(=O)[nH]c1=O)C(=O)OCc1ccccc1 (stereo not given)
99.9%: viability [4, 15]
88.3%: viability [4, 14]
inactive: viability [1] 94% | viability [2] 116% | viability [3] 99.9% | differential viability (reversal) ([4]; H69AR cells + 2 uM doxorubicin) 11.6% | inhibition [5] -5.6% | inhibition [6] -0.18% | growth inhibition [7] -21.9% | growth inhibition [8] -8.41% | viability increase [9] 0.49% | viability [10] 103% | viability [11] 98.5% | inhibition [12] 1.66% | RAM network inhibition [13] 5.73%

COCc1cc(C)nc(Nc2ccc(C)cc2C)c1C#N
inactive: viability [1] 70% | viability [2] 84.8% | viability [3] 104% | differential viability (reversal) ([4]; H69AR cells + 2 uM doxorubicin) 9.25% | inhibition [5] -2.43% | inhibition [6] 2.46% | growth inhibition [7] -9.57% | growth inhibition [8] -2.85% | viability increase [9] -4.12% | viability [10] 97.2% | viability [11] 90.6% | inhibition [12] 1.15% | RAM network inhibition [13] 0.15%
95.1%: viability [4, 14]
104%: viability [4, 15]

O=C(Nc1nc2c(s1)CCCC2)C1COc2ccccc2O1 (stereo not given)
99%: viability [4, 14]
inactive: viability [1] 103% | viability [2] 63.1% | viability [3] 88.3% | differential viability (reversal) ([4]; H69AR cells + 2 uM doxorubicin) -10.7% | inhibition [5] -4.27% | inhibition [6] -5.25% | growth inhibition [7] -5.28% | growth inhibition [8] -7.76% | viability increase [9] 0.74% | viability [10] 90.3% | viability [11] 87% | inhibition [12] 0.75% | RAM network inhibition [13] 0.16%
88.3%: viability [4, 15]

O=C(Nc1ccncc1)c1cc2ccccc2o1
91.1%: viability [4, 14]
105%: viability [4, 15]
inactive: viability [1] 113% | viability [2] 101% | viability [3] 105% | differential viability (reversal) ([4]; H69AR cells + 2 uM doxorubicin) 13.8% | inhibition [5] -0.4% | inhibition [6] -0.36% | growth inhibition [7] -10.7% | growth inhibition [8] -6.96% | viability increase [9] -0.51% | viability [10] 95.7% | viability [11] 95.9% | inhibition [12] 1.73% | RAM network inhibition [13] 4.22%

CC1=C(C(N)=O)C(c2ccccn2)n2nc(SCc3ccccc3)nc2N1 (stereo not given)
93.8%: viability [4, 15]
inactive: viability [1] 88% | viability [2] 94% | viability [3] 93.8% | differential viability (reversal) ([4]; H69AR cells + 2 uM doxorubicin) -2.02% | inhibition [5] -3.92% | inhibition [6] -5.64% | growth inhibition [7] -2.97% | growth inhibition [8] 3.69% | viability increase [9] 2.38% | viability [10] 102% | viability [11] 95.6% | inhibition [12] 0.46% | RAM network inhibition [13] 2.59%
95.9%: viability [4, 14]

COc1cccc(C2C(C(=O)c3cccs3)=C(O)C(=O)N2CCCn2ccnc2)c1OC (stereo not given)
88.3%: viability [4, 14]
inactive: viability [1] 130% | viability [2] 102% | viability [3] 109% | differential viability (reversal) ([4]; H69AR cells + 2 uM doxorubicin) 20.9% | inhibition [5] -7.47% | inhibition [6] 3.09% | growth inhibition [7] -6.37% | growth inhibition [8] 1.34% | viability increase [9] -1.56% | viability [10] 89.1% | viability [11] 89.5% | inhibition [12] 0.145% | RAM network inhibition [13] 0.92%
109%: viability [4, 15]
